Bioassay records: PubChem, several laboratories
An excerpt weighted towards active compounds, which were near 2.3% of everything screened.
FAS-TE inh = FAS thioesterase domain inhibitors, primary screen, biochemical, fluorescence intensity, uHTS; Fatty acid synthase (Homo sapiens), P49327; recombinant FAS-TE, OMFH fluorogenic substrate, fluorescence endpoint; inhibition, % at 15 µM; 360,000 compounds, 0.67% hits; AID 602261, 2012;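 active = compounds whose normalised, plate-corrected inhibition of enzyme fluorescence in the single-dose primary screen is 50% or more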;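 note: 0% = DMSO with enzyme and 100% = substrate without enzyme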
m-calpain inh = inhibitors of pig calpain II, primary screen, biochemical, fluorogenic peptide substrate, 1536-well; AID 1236, 2008; 220,000 compounds, 0.37% hits; purified calpain II, 30 min; inhibition, % at 16 µM;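 active = inhibition above about 50%, limit read from the data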
Cardio protect = cardioprotection against H2O2-induced cell death, primary screen, uHTS, H9c2 cells, ATPLite luminescence | H9c2 cardiomyocytes, H2O2 injury protection, 2 h | protection from H2O2 cell death, % at 20 µM | 360,000 compounds, 0.63% hits | AID 588492, 2011;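 active = compounds giving at least 50% protection of heart cells from peroxide-induced death in the single-dose screen, raw or plate-pattern-corrected value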;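 note: 0% = DMSO wells with peroxide and 100% = DMSO wells without peroxide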
beta cell repl = inducers of MIN6 beta-cell proliferation, primary screen, ATP luminescence, uHTS; MIN6 cells proliferation, ATPlite luminescence, 48 h; cells starved in 0.2% serum; 100% = growth in 10% serum; proliferation, % at 10 µM; 330,000 compounds, 0.29% hits; AID 2380, 2010;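 active = compounds whose signal lies at least 3.5 SD above the mean of all wells on their plate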;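 note: 0% = DMSO-treated cells in low-serum medium and 100% = 10% serum control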
aDG glyco up = activators of alpha-DG glycosylation, primary screen, uHTS, Pro5-aDG cells, AlphaScreen; 360,000 compounds, 0.22% hits; alpha-DG glycosylation AlphaScreen (IIH6); 0% Pro5, 100% B10-LARGE cell signal; activation, % at 10 µM;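 active = activation of at least 8% versus controls, or a plate z-score of at least 8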;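 note: Pro5 are CHO cells carrying HIG-tagged alpha-DG that lacks glycosylation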
TAG inh = inhibitors of triacylglycerol accumulation, primary screen, cell-based, uHTS, fluorescence, H9c2. H9c2 cells, Nile Red lipid (TAG) fluorescence; cells loaded with 200 µM oleic acid. inhibition, % at 12.5 µM. 230,000 compounds, 0.66% hits. AID 651582, 2012;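 active = pattern-corrected inhibition of lipid staining of at least 50% with the nuclear-stain viability signal not falling by more than 50%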;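 note: 0% = DMSO wells and 100% = triacsin C control wells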
* hit, by the source's call; i = inactive; nt = no result shown.

SMILES	FAS-TE inh	m-calpain inh	Cardio protect	beta cell repl	aDG glyco up	TAG inh
Cc1nn(CCC#N)c(NC(=O)c2ccc(Cl)cc2Cl)c1P(=O)(Nc1ccc([N+](=O)[O-])cc1)N1CCOCC1 (centres undefined)	52*	24	10	0	0	nt
CCCNc1c(NS(=O)(=O)c2ccc(NC(=O)CC)cc2)c(=O)oc2ccccc12	-2	nt	6	1	6.5*	nt
COc1cc(/C=C/c2ccc3cccc([N+](=O)[O-])c3n2)ccc1OCC#N	53*	-29	34	1	0	-21
O=C(NCc1cccc(Br)c1)C1CC2Cn3c(nc4ccccc43)C2N1c1ccccc1 (centres undefined)	-2	nt	2	-4	1	-18
C[C@@H]1CN([C@H](C)CO)S(=O)(=O)c2ccc(Br)cc2O[C@@H]1CN(C)Cc1ccc(-c2ccccc2)cc1	26	nt	-15	nt	0	-8
CN(C)S(=O)(=O)N1CCC(n2nccc2NC(=O)CCCc2ccccc2)CC1	-3	nt	0	11	0	nt
COC(=O)c1ccc2c(=O)[nH]c(COC(=O)c3[nH]c(C)c(C(C)=O)c3C)nc2c1	-1	nt	72*	4	0	5
Cc1ccc(-c2n[nH]c(=O)c3ccccc23)cc1S(=O)(=O)NCCO	-7	3	76*	2	0	-7
C#CCSc1nc2sc3c(c2c(=O)n1C)CCC3	-6	nt	-5	-3	0	nt
O=C1NC(c2cccs2)Nc2ccccc21 (centres undefined)	-1	i	66*	1	0	8
COc1ccc(/C=C/C(=O)c2cc(F)ccc2OC(=O)c2ccccc2OC)cc1OC	0	-13	28	nt	0	56*
CCOc1ccc(-n2c(C)c(C(=O)O)c3cc(OC)ccc32)cc1	-2	nt	-4	-2	0	nt
O=C(Nc1nc(-c2ccccn2)cs1)c1cc(S(=O)(=O)N2CCOCC2)ccc1F	3	nt	59*	-6	2	2
NNC(=O)C1COc2cc3ccccc3cc2O1 (centres undefined)	-1	nt	4	0	0	nt
COc1ccc(S(=O)(=O)N(C)C[C@H]2OCCCC[C@H](C)Oc3ccc(NC(=O)Nc4ccc(F)cc4)cc3C(=O)N([C@H](C)CO)C[C@H]2C)cc1	32	nt	-3	nt	0	-26
O=C(C[C@H]1C/C=C\CC[C@H](Cc2ccc(F)cc2)C(=O)O[C@@H](c2ccccc2)CNC1=O)N[C@@H](CO)Cc1ccccc1	8	nt	42	-5	1	-54
COc1ccc(NS(=O)(=O)c2ccc(O)c(C(=O)OCC(=O)NC(C)C3CC4CCC3C4)c2)cc1 (centres undefined)	6	-36	-3	3	0	-4
C[C@@H]1CN([C@H](C)CO)C(=O)CCCn2cc(nn2)CO[C@H]1CN(C)C(=O)Nc1ccc(-c2cccs2)cc1	-4	nt	1	nt	0	-7
O=C(Nc1ccccc1)c1cc(C2COCCN2C(=O)c2cccs2)on1 (centres undefined)	-10	nt	2	nt	0	6
CNC[C@@H](CC1CCCCC1)NC[C@H](CC(C)C)NCCc1cccc(C(F)(F)F)c1	13	nt	-34	-8	0	134*
CCOc1ccc(NS(=O)(=O)c2ccc(NC(=S)NC(=O)CC(C)C)cc2)cc1	18	52*	-24	-4	0	11
CC1(C(=O)NC2CCCCCC2)CCN1C(=O)C1(c2ccccc2)CC1 (centres undefined)	-6	nt	8	nt	0	-2
Cc1cccn2c(=O)c3cc(C(=O)N4c5ccccc5CC4C)n(C)c3nc12 (centres undefined)	2	-58	28	-1	0	-20
CC(C)(C)c1nc(SCC(=O)c2ccccc2)c2ccccc2n1	20	52*	-8	-6	1	-61
CCCNC(=O)C1(C)CCN(C(=O)c2ccccc2OC)C1 (centres undefined)	-8	nt	-2	nt	0	-11
SMILES	FAS-TE inh	m-calpain inh	Cardio protect	beta cell repl	aDG glyco up	TAG inh
CCOc1ccc(-n2cc(-c3ccccc3)c3c(N4CCOCC4)ncnc32)cc1	20	-8	63*	-5	-1	-13
COc1ccc(N=Cc2cc(Cc3ccccc3Cl)cc([N+](=O)[O-])c2O)cc1OC	1	-64	76*	-6	0	nt
CCOc1ccc(C(C(=O)NCC2CCCO2)N(C(=O)c2snc(C(N)=O)c2N)c2ccc3c(c2)OCCO3)cc1 (centres undefined)	13	nt	30	0	0	nt
CCOC(=O)Cc1csc(NC(=O)NC2(C(F)(F)F)Oc3ccc(Cl)cc3O2)n1 (centres undefined)	9	-33	62*	-2	0	13
CCCCCCCCCC(=O)N1c2ccccc2NC(=O)C1CC(=O)Nc1ccc(C(=O)O)cc1 (centres undefined)	6	53*	4	-2	0	-7
Cc1cc(CN(C)C(=O)CC2C(=O)NCCN2Cc2ccc(-c3ccccc3)cc2)on1 (centres undefined)	1	nt	-3	-3	0	nt
Cc1ccc(-c2cc(-c3ccco3)c3c(N)c(C(=O)NN)oc3n2)cc1	-2	13	30	-1	0	3
COc1ccc(-c2cc(-c3nnc(COC(=O)C4CC4C)o3)c3ccccc3n2)cc1OC (centres undefined)	25	-146	85*	-3	0	nt
CCOc1ccc(-n2cc(-c3ccccc3)c3c(=S)nc[nH]c32)cc1	26	nt	52*	-8	1	nt
Cc1ccc(C)c(S(=O)(=O)N(C(=O)c2ccncc2)c2ccc(OC(=O)c3ccncc3)cc2)c1	19	-5	53*	-1	0	-16
Cc1cccc2sc(NC(=O)c3cccc(S(=O)(=O)N4CCc5ccccc54)c3)nc12	42	-28	-10	-6	0	nt
O=C(COC(=O)C12CC3CC(CC(C3)C1)C2)Nc1ccc([N+](=O)[O-])cc1Br	27	14	1	0	0	nt
CC(C)Cn1c(N)c(C(=O)COC(=O)/C=C/c2cccs2)c(=O)n(C)c1=O	12	53*	-27	-3	2	-19
COc1ccc(-c2cc(C(F)(F)F)n3nc(C(=O)N4CCN(C(=O)c5ccco5)CC4)cc3n2)cc1	6	nt	55*	-1	0	-10
Cc1c(/C=N/NC(=O)c2ccc(O)cc2)c2ccccn2c1C(=O)c1ccc(F)cc1	-1	1	54*	-6	0	-1
Cc1ccc(S(=O)(=O)Oc2cccc([N+](=O)[O-])c2)cc1	40	nt	-2	nt	0	-8
CCN(CC)S(=O)(=O)c1ccc(N2CCCC2)c(NC(=O)C2=NN(c3ccccc3)C(=O)CC2)c1	21	nt	5	-1	0	18
O=C(Cc1ccc(S(=O)(=O)N2CCOCC2)s1)NC1CCCCC1	-3	nt	2	-1	1	7
CC1(Oc2cccc(F)c2)CCN(Cc2ccc(-c3ccccc3)o2)C1 (centres undefined)	9	nt	-4	nt	0	13
